Among the data in PubChem BioAssay (NCI) are growth values, retold here.

“And” between values parts separate entries of the source, which are not always exact repeats. Identical values can stand only once. Compounds without any hit were thinned out: in the full panel of roughly 83,000, 20% have a hit.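 48-hour exposure, single concentration, 96-well plates; percent growth endpoint where 0 means no net growth. Active: below 10.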 Unmarked numbers belong to inactive results. The source made the active and inactive calls.

Test systems include T-47D breast; BT-549 breast; MDA-MB-435 melanoma; SW-620 colon; HCT-116 colon; HCC-2998 colon; KM12 colon; MDA-MB-468 breast; MCF7 breast.
What all share (assay): NCI-60 one-dose screen, 48 h (100 = growth as untreated, 0 = no growth, -100 = all killed)
Holding throughout (settings): 10 µM

With `O=C(CSc1nnc(-c2ccc3nc(-c4ccc(Cl)cc4)[nH]c3c2)o1)Nc1ccc(Cl)cc1`, the growth is 28% with T-47D breast; -65.1% (active) in the test on BT-549 breast; -65.8% (active) in the test on MDA-MB-435 melanoma; -69.9% (active) with SW-620 colon; -48.9% (active) in the test with HCT-116 colon; 18.5% in the test on HCC-2998 colon. The growth with KM12 colon was -12.8% (active); in the test on MDA-MB-468 breast, -48.4% (active).

As to `Clc1cccc(N/N=C/c2c[nH]c3ccccc23)n1`, the growth was 27.4% in the test with T-47D breast; 3.11% (active) with BT-549 breast; 19.8% with MDA-MB-435 melanoma; 52.1% with SW-620 colon; 23.4% in the test with HCT-116 colon; 30.2% in the test on HCC-2998 colon. Also, the values for the growth with KM12 colon and in the test on MDA-MB-468 breast were 9.99% (active) and -10.1% (active), respectively.

As for `CCN1CCN(Cc2ccc(NC(=O)c3cccc(-n4cc(-c5ccc(NC(C)=O)nc5)nn4)c3)cc2C(F)(F)F)CC1`, the growth is 100% in the test on T-47D breast; 144% in the test with BT-549 breast; -39.8% (active) in the test on MDA-MB-435 melanoma; 109% in the test on SW-620 colon; 86.3% with HCT-116 colon; 115% with HCC-2998 colon. Also, the growth in the test on KM12 colon is 22.9%; in the test with MDA-MB-468 breast, 74%.

As to `O=c1oc2ccccc2cc1-c1csc(N=Nc2c(O)[nH]c3ccc(Br)cc23)n1`, the growth with T-47D breast was 89.1%; in the test on BT-549 breast, 62.9%; in the test with MDA-MB-435 melanoma, 102%; in the test on SW-620 colon, 104%; with HCT-116 colon, 64.1%; in the test with HCC-2998 colon, 96.3%. The growth is 99.9% in the test on KM12 colon; 95.2% and 64.3% in the test on MDA-MB-468 breast.

On to `CCCn1c(=O)c2[nH]c(-c3ccc(OCc4nc5ccc(C(F)(F)F)cc5[nH]4)cc3)nc2n(CCC)c1=O`, for which the growth in the test on T-47D breast was 33.2%; in the test with BT-549 breast it was 41.7%; in the test on MDA-MB-435 melanoma it was 63%; in the test on SW-620 colon, 70%; in the test on HCT-116 colon, 25.2%; in the test with HCC-2998 colon, 76.7%. Besides, the growth with KM12 colon is 55.5%; with MDA-MB-468 breast, 30.8%.

As to `COc1cccc(C(N)=Nc2ccc(OCCCCCCn3cncn3)cc2)c1`, the growth was 46.1% with T-47D breast; 20.5% with BT-549 breast; 38.1% in the test on SW-620 colon; 19.2% in the test with MCF7 breast; 18.5% with HCC-2998 colon; 18.6% with KM12 colon. Further, the growth with MDA-MB-468 breast was 17.5%.

`O=c1oc2ccc(-c3ccc(F)cc3F)cc2c(=O)n1-c1ccc(F)c(Cl)c1`: the growth with T-47D breast is -11.8% (active); with BT-549 breast it was -51.9% (active); in the test with MDA-MB-435 melanoma, -17.7% (active); with SW-620 colon, 3.17% (active); with HCT-116 colon, 4.77% (active); in the test with HCC-2998 colon, 2.58% (active). Also, the growth was -22.7% (active) in the test on KM12 colon and -47% (active) in the test with MDA-MB-468 breast.

For the molecule `Cc1ccc(C(=O)Nc2ccc(-n3c(C)nc4c(cnn4-c4ccccc4)c3=O)cc2)cc1`, the growth was 34.6% in the test with T-47D breast; 59.2% in the test with BT-549 breast; 70.5% in the test with MDA-MB-435 melanoma; 86.2% in the test with SW-620 colon; 51.5% with HCT-116 colon; 77.5% in the test with KM12 colon. Further, the growth in the test on MDA-MB-468 breast was 21.1%.

For the molecule `CN1CCCN(Cc2ccc(C(=O)Nc3cccc(Nc4ccc5c(O)cccc5n4)c3)cc2C(F)(F)F)CC1`, the growth with T-47D breast is -27.7% (active); in the test with BT-549 breast, -75.2% (active); in the test on MDA-MB-435 melanoma it was -96.5% (active); in the test on SW-620 colon, -92.7% (active); in the test on HCC-2998 colon it was -85.3% (active); in the test with KM12 colon, -11% (active). Further, in the test with MDA-MB-468 breast, the growth is -94.5% (active).

Regarding `COc1ccc2[nH]cc(/C=N/Nc3cccc(Cl)n3)c2c1`, the growth with T-47D breast is 31.5%; with BT-549 breast it was 12.1%; with MDA-MB-435 melanoma, 44.7%; in the test with SW-620 colon it was 79.7%; in the test on HCC-2998 colon it was 39.7%; in the test with KM12 colon, 21.3%. Further, the growth in the test with MDA-MB-468 breast is -13.2% (active).

Consider `CCCCSc1nc(Nc2ccc(/C(C)=N/NC(N)=S)cc2)c(C#N)c(-c2ccccc2)n1`, for which the growth in the test on T-47D breast was 45.9%; in the test on BT-549 breast it was 31.1%; with MDA-MB-435 melanoma, 65.4%; in the test on SW-620 colon it was 56.8%; with HCT-116 colon, 24.6%; in the test with HCC-2998 colon, 53.1%. For the same molecule, the growth with KM12 colon was 72.4%; in the test with MDA-MB-468 breast, -28.4% (active).

With `CN1CCN(c2ccc(C(=O)/C=C/c3cc(C(F)(F)F)ccc3Cl)cc2)CC1`, the growth was -37.4% (active) in the test with T-47D breast; -72.6% (active) in the test on BT-549 breast; -56.5% (active) with MDA-MB-435 melanoma; -70.7% (active) in the test on SW-620 colon; -61.7% (active) in the test with HCT-116 colon; -98.1% (active) with HCC-2998 colon. Further, the growth with KM12 colon was -36.5% (active); with MDA-MB-468 breast, -97.6% (active).

`O=C1Nc2ccc(Cl)cc2/C1=C/c1cccc(OCc2ccccc2)c1`: the growth was 12.5% in the test with T-47D breast; 41.9% in the test with BT-549 breast; 35.4% in the test with MDA-MB-435 melanoma; 45.4% with SW-620 colon; 50.6% in the test on HCC-2998 colon; 38.9% in the test on KM12 colon. In addition, in the test with MDA-MB-468 breast, the growth was -10.2% (active).

Regarding `CCOC(=O)C(Cc1ccccc1)N1C(=O)/C(=C/N2N=C(c3ccc(OC)cc3)CC2c2ccc3ccccc3c2)SC1=S` (stereo not drawn), the growth is 14.6% with T-47D breast; -6.78% (active) in the test on BT-549 breast; 16.3% in the test on MDA-MB-435 melanoma; 13.4% with SW-620 colon; 7.1% (active) with HCT-116 colon; -92% (active) with HCC-2998 colon. For the same molecule, the growth with KM12 colon is 9.78% (active); in the test with MDA-MB-468 breast, -34.1% (active).

`N#Cc1c(NC(=O)c2ccc(C(F)(F)F)cc2)sc2c1CCC(O)=C2`: the growth with T-47D breast is 22.9%; in the test on BT-549 breast it was 58.7%; in the test with MDA-MB-435 melanoma, -33.8% (active); with SW-620 colon it was 17.1%; with HCT-116 colon, 23.9%; in the test with HCC-2998 colon it was 47.3%. Moreover, the growth in the test with KM12 colon was 18.2%; in the test with MDA-MB-468 breast, -31.9% (active).

With `Cc1ccc(-c2cc(C(=O)N=Nc3c(O)[nH]c4ccccc34)c3ccccc3n2)cc1`, the growth with T-47D breast was 43.8%; in the test on BT-549 breast, 34.5%; in the test with MDA-MB-435 melanoma it was 5.71% (active); in the test on SW-620 colon, 8.14% (active); in the test on HCT-116 colon, -15.8% (active); with HCC-2998 colon, 48.4%. Moreover, the growth in the test with KM12 colon was 23.9%; with MDA-MB-468 breast, 26.3%.
